This is an account of results in PubChem BioAssay (NCATS).

The structures appear in SMILES notation. Records with an inconclusive call do not appear. The source made the active and inactive calls. Calls come from the whole dose curve; as a rule, active = well fitted cell-killing curve with a large enough effect; inconclusive = small, poorly fitted or top-dose-only effect, or effect the other way; inactive = no such curve, though single readings can be large or run the other way.
Potency is the fitted concentration of half-maximal effect.

This experiment can be described thus: Quantitative High-Throughput drug screen in 47 multiple myeloma cell lines against the NCATS MIPE library collection: UTMC2_PLB cell viability assay (AID 1919868). Note: nearly all actives have a fitted effect of over 55% in size. The note with it: CellTiter-Glo ATP luminescence, 48 h; viability (% of DMSO control): at 45.8 µM (top of the series) unless noted. The text has this:
PI: Beverly A. Mock Ph.D.
Laboratory of Cancer Biology and Genetics,
Center for Cancer Research, National Cancer Institute,
National Institute of Health, Bethesda, Maryland
Drug resistance and disease progression are common in multiple myeloma (MM) patients, underscoring the need for new therapeutic combinations. […] We hypothesized that effective combinations would reduce MYC expression and enhance p16 activity. […] These preclinical data identify potentially useful drug combinations for evaluation in drug-resistant MM and reveal potential mechanisms of combined drug sensitivity.
Described herein is the primary MIPE qHTS used to cherrypick compounds. Validated compounds were then further tested for potential synergistic activiy.
[1] Peat TJ, Gaikwad SM, Dubois W, Gyabaah-Kessie N, Zhang S, Gorjifard S, Phyo Z, Andres M, Hughitt VK, Simpson RM, Miller MA, Girvin AT, Taylor A, Williams D, D'Antonio N, Zhang Y, Rajagopalan A, Flietner E, Wilson K, Zhang X, Shinn P, Klumpp-Thomas C, McKnight C, Itkin Z, Chen L, Kazandijian D, Zhang J, Michalowski AM, Simmons JK, Keats J, Thomas CJ, Mock BA. Drug combinations identified by high-throughput screening promote cell cycle transition and upregulate Smad pathways in myeloma. Cancer Lett. 2023 Aug 1;568:216284. doi: 10.1016/j.canlet.2023.216284. Epub 2023 Jun 24. PMID: 37356470; PMCID: PMC10408729.
SEQUENCE No. (e.g., 1, 2, 3, etc.); […] (e.g., Cells, Incubation, Reagent, etc.); VALUE and DESCRIPTION.
1; Cells; 5 uL; white, solid bottom 1536-well Greiner assay plate.
2; Compounds; 23 nL; Kalypsis pin tool (Wako USA) equipped with a 1536-well pin head to transfer to the assay plates.
3; Incubation; 48 hours; 37C incubation.
4; Reagent;5uL; CellTiter Glo (Promega).
5; Detector; 425V; Luminescence; Viewlux PerkinElmer.
NOTES (numbers refer to Sequence numbers above)
1. The cell-based screening methods employed in this study were like those previously published. Briefly, the corresponding myeloma cell lines were screened in 1,536-well plates with 500 cells, 5-uL per well for inhibition of cell viability (assessed by measuring ATP levels with CellTiterGlo).
2. NCATS MIPE 4.0 library of approved and investigational drugs were added using the Kalypsis pin tool. Wells treated with DMSO only for 100% viability and media only for 0% viability were used as controls.
3. The assay plates were covered and incubated for 48 hours in a 37C, 5% CO2 incubator with controlled humidity.
4. After 48 hours, CellTilter-GloTM luminescent substrate mix (Promega) reagent was added to the assay plate and plates we incubated for 5 min at room temperature.
5. Signal was measured as median relative luminescence units on a ViewLux (PerkinElmer) multiplate reader.
[1] Heske CM, Davis MI, Baumgart JT, Wilson K, Gormally MV, Chen L, Zhang X, Ceribelli M, Duveau DY, Guha R, Ferrer M, Arnaldez FI, Ji J, Tran HL, Zhang Y, Mendoza A, Helman LJ, Thomas CJ. Matrix Screen Identifies Synergistic Combination of PARP Inhibitors and Nicotinamide Phosphoribosyltransferase (NAMPT) Inhibitors in Ewing Sarcoma. Clin Cancer Res. 2017 Dec 1;23(23):7301-7311. doi: 10.1158/1078-0432.CCR-17-1121. Epub 2017 Sep 12. PMID: 28899971; PMCID: PMC6636827.
Take `CCOc1cc2ncc(C#N)c(Nc3ccc(F)c(Cl)c3)c2cc1NC(=O)C=CCN(C)C`: the Potency is 296 nM (active).

On to `Cn1c2ccccc2c2c3c(c4c5ccccc5n(CCC#N)c4c21)CNC3=O`, for which the Potency is 2640 nM (active).

With `NC(=O)c1cccc2cn(-c3ccc([C@@H]4CCCNC4)cc3)nc12`, the Potency entry is “inactive”.

Turning to `COc1cc(C)c(Sc2cnc(NC(=O)c3ccc(CNC(C)C(C)C)cc3)s2)cc1C(=O)N1CCN(C(C)=O)CC1` (stereo not given), the Potency was 4180 nM (active).

In the case of `CC1(O)CC(c2nc(-c3ccc4ccc(-c5ccccc5)nc4c3)c3c(N)nccn23)C1` (stereo not given), the Potency is 166 nM (active).

As to `COc1cc(Nc2ncc(F)c(Nc3ccc4c(n3)N(COP(=O)(O)O)C(=O)C(C)(C)O4)n2)cc(OC)c1OC`, the Potency was 5260 nM (active).

Turning to `Nc1ccccc1NC(=O)c1ccc(CNC(=O)OCc2cccnc2)cc1`, the Potency was 1320 nM (active).

As to `Cc1nc2cnc3ccc(C#Cc4cccnc4)cc3c2n1-c1ccc(C(C)(C)C#N)cc1`, the Potency is 20.9 nM (active).

In the case of `COc1ccc(C(=O)CC2(O)C(=O)Nc3c(Cl)ccc(Cl)c32)cc1` (stereo not given), the Potency was 4180 nM (active).

Regarding `Clc1cccc(-n2nnnc2NCc2ccccc2Oc2ccccn2)c1Cl`, the Potency result was “inactive”.

`CC(C)c1cc(C(=O)N2Cc3ccc(CN4CCN(C)CC4)cc3C2)c(O)cc1O`: the Potency is 372 nM (active).

Turning to `COc1cc2nccc(Oc3ccc(NC(=O)C4(C(=O)Nc5ccc(F)cc5)CC4)cc3)c2cc1OC`, the Potency was 20900 nM (active).

As to `CC[C@H](CO)Nc1nc(NCc2ccccc2)c2ncn(C(C)C)c2n1`, the Potency was 23500 nM (active).

Consider `CC=C1NC(=O)[C@H]2CSSCCC=C[C@H](CC(=O)N[C@H](C(C)C)C(=O)N2)OC(=O)[C@H](C(C)C)NC1=O`, for which the Potency was 33.2 nM (active).

As for `CCCCN1CCC(CNC(=O)c2c3n(c4ccccc24)CCCO3)CC1`, the Potency was 9350 nM (active).

Take `CC[C@H]1CN2CCc3cc(OC)c(OC)cc3[C@H]2C[C@@H]1C[C@@H]1NCCc2cc(OC)c(OC)cc21`: the Potency was 187 nM (active).

As to `Cc1ccc2nc(NC(=O)CSc3nc4c(c(=O)n3-c3ccccc3)SCC4)sc2c1`, the Potency result is “inactive”.

Consider `CN(c1ncccc1CNc1nc(Nc2ccc3c(c2)CC(=O)N3)ncc1C(F)(F)F)S(C)(=O)=O`, for which the Potency is 2350 nM (active).

On to `Cn1c(=O)n(-c2ccc(C(C)(C)C#N)cc2)c2c3cc(-c4cnc5ccccc5c4)ccc3ncc21`, for which the Potency was 9.3 nM (active).

Consider `CCN1CCN(Cc2ccc(-c3cc4c(N[C@H](C)c5ccccc5)ncnc4[nH]3)cc2)CC1`, for which the Potency was 662 nM (active).

Turning to `CN(C)Cc1c(C(=O)NCCOc2ccc(C(=O)NO)cc2)oc2ccccc12`, the Potency was 418 nM (active).

As to `COc1cc2c(Oc3ccc(-c4cnc(Nc5ccc(F)cc5)n(C)c4=O)cc3F)ccnc2cc1OCCCN1CCOCC1`, the Potency was 5260 nM (active).

For `Cc1nc2ccc(CN(C)c3ccc(C(=O)N[C@@H](CCC(=O)O)C(=O)O)s3)cc2c(=O)[nH]1`, the Potency is 1660 nM (active).

Take `Cc1c(C)n(Cc2ccc(-c3ccccc3C(=O)O)cc2)c2ccc(C(=O)N[C@@H](C)c3ccc([N+](=O)[O-])cc3)cc12`: the Potency is 20900 nM (active).

For `C[C@@H](Oc1cc(-c2cnn(C3CCNCC3)c2)cnc1N)c1c(Cl)ccc(F)c1Cl`, the Potency is 2350 nM (active).

As for `O=C(NC1CCNCC1)c1[nH]ncc1NC(=O)c1c(Cl)cccc1Cl`, the Potency was 662 nM (active).

As for `COc1cc2c(Oc3ccc(NC(=O)C4(C(=O)Nc5ccc(F)cc5)CC4)cc3F)ccnc2cc1OCCCN1CCOCC1`, the Potency is 3320 nM (active).

Regarding `Cc1ccc(C(N)=O)cc1Nc1nccc(-c2cn(C(C)C)c3cnccc23)n1`, the Potency is 6620 nM (active).

As for `CC(C)(C)c1cc(C(C)(C)C)c(NC(=O)c2c[nH]c3ccccc3c2=O)cc1O`, the Potency entry was “inactive”.

Consider `CN1CCC(CNc2ccc3ncc(-c4cccc(OC(F)(F)F)c4)n3n2)CC1`, for which the Potency is 5900 nM (active).

Regarding `Cc1nc(N)ncc1-c1nc(N2CCOCC2)c2sc(C(C)(C)O)cc2n1`, the Potency is 332 nM (active).

As for `CN1CCN(Cc2ccc(NC(=O)Nc3ccc(Oc4cc(NC(=O)C5CC5)ncn4)cc3)cc2C(F)(F)F)CC1`, the Potency was 132 nM (active).

Turning to `CC(C)c1ccc(Cn2ccc3c4c(N)nc(NC5CC5)nc4ccc32)cc1`, the Potency is 1870 nM (active).

As for `C[C@@H]1COC(Nc2ccc3ncnc(Nc4ccc(OCc5nccs5)c(Cl)c4)c3c2)=N1`, the Potency was 2960 nM (active).

On to `CC(C)(C)OC(=O)Nc1ccc(-c2cc(C(=O)NCCCCCCC(=O)NO)no2)cc1`, for which the Potency was 590 nM (active).

Take `O=c1[nH]nc(Sc2ncc([N+](=O)[O-])s2)n1-c1ccc2c(c1)OCCO2`: the Potency is 2350 nM (active).

With `CC(C)c1nn(-c2c(Cl)cccc2Cl)c2nc(Cc3ccc(OCCO)cc3)[nH]c(=O)c12`, the Potency is 93.5 nM (active).

For `CC(=O)Nc1nc(C)c(-c2ccc(Cl)c(S(=O)(=O)NCCO)c2)s1`, the Potency was 526 nM (active).

Take `COc1cc2c(Oc3ccc4[nH]c(C)cc4c3F)ncnc2cc1OCCCN1CCCC1`: the Potency was 26400 nM (active).

In the case of `OCc1ccc(-c2ccc(-c3ccc(CO)s3)o2)s1`, the Potency was 16600 nM (active).
